Hit rate of the full screen: of about 420,000 compounds, about 64,000 (15%) were called active. Another 27% or so got no clear call; they are omitted. Calls come from the whole dose curve; as a rule, active = well fitted inhibition curve with a large enough effect; inconclusive = small, poorly fitted or top-dose-only effect; inactive = flat fitted curve, though single readings scatter. These entries were drawn from the full list. Entries that show only a call come without a potency.
Potency is the fitted concentration of half-maximal effect.

The assay is described as follows: qHTS for Inhibitors of human tyrosyl-DNA phosphodiesterase 1 (TDP1): qHTS in cells in absence of CPT. Note: nearly all actives have a fitted effect of over 55% in size. The conditions noted are these: DT40 Tdp1-/- hTDP1 cells, no CPT, ATP luminescence, 48 h; activity change, negative = growth inhibition: at 46.2 µM (top of the series). The method, boiled down: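 Camptothecin absent (DMSO only). Human TDP1-complemented DT40 knockout cells, 400 cells/well, 37 °C for minimum 48 hr; ATP measured via CellTiter-Glo, 30 min dark incubation, luminescence.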
For the molecule `Cc1ccc(N2CC(C(=O)NCCS(=O)(=O)N3CCN(c4ccccc4)CC3)CC2=O)cc1` (stereo not drawn), the Potency result is “inactive”.

Take `COc1cc(/C=C/C(=O)O)cc(S(=O)(=O)Nc2ccccc2C(=O)NCCc2ccccc2)c1OC`: the Potency result was “inactive”.

With `CCCC(=O)NC(=S)Nc1ccc(CN2CCOCC2)cc1`, the Potency result was “inactive”.

As for `CCC(C)N(C)C1CCN(C(=S)Nc2ccc(OC)cc2)CC1` (stereo not drawn), the Potency entry was “inactive”.

On to `Cn1nc(C(F)(F)F)cc1-c1ccc(/C=C(\C#N)C(=O)c2cccc(C(F)(F)F)c2)s1`, for which the Potency result was “inactive”.

As for `CC(C)NC(=S)NN=C1CCCCCCCCCCC1`, the Potency is 13 µM (active).

Take `O=C(O)c1ccc(/C=C2\SC(=S)N(NC(=O)c3ccc(Br)cc3)C2=O)cc1`: the Potency entry is “inactive”.

Regarding `CC(=O)Nc1ccc(OC(=O)COc2ccc(Br)cc2)cc1`, the Potency result was “inactive”.

Take `O=C(COc1ccc(Cl)cc1)N1CCN(c2cccc(C(F)(F)F)c2)CC1`: the Potency is 20.6 µM (active).

`COc1ccc(Cc2n[nH]c(=S)n2NC(=O)Nc2ccc(C)cc2)cc1`: the Potency result was “inactive”.

With `COc1ccc(/C=C/C(=O)OCC(=O)NCc2cccs2)cc1OC`, the Potency entry was “inactive”.

For the molecule `CC(NS(=O)(=O)c1ccccc1)c1n[nH]c(=S)n1-c1ccccc1` (stereo not drawn), the Potency entry is “inactive”.

On to `CC(C)(C)NC(=O)Cn1cnc2cc([N+](=O)[O-])ccc2c1=O`, for which the Potency result was “inactive”.

As for `COc1ccc(C(C(=O)NCc2ccccc2)N(Cc2cccs2)C(=O)c2cnccn2)cc1` (stereo not drawn), the Potency is 16.4 µM (active).

In the case of `O=C(Nc1cccc(OCC(=O)N2CCOCC2)c1)C1CCCCC1`, the Potency entry was “inactive”.

Turning to `COc1ccc(/C=N/NC(=O)c2cccc(C(F)(F)F)c2)cc1`, the Potency result was “inactive”.

Take `O=c1c(-c2ccc(F)c(F)c2)nc2cncnc2n1-c1ccccc1`: the Potency result was “inactive”.

With `Oc1ccc(N=Cc2sc3ccccc3c2Cl)cc1`, the Potency is 10.3 µM (active).

Turning to `Cc1nnc2n1N=C(c1ccccc1)CS2`, the Potency result was “inactive”.

In the case of `COc1ccc(C(=O)n2nc(-c3ccc(C)cc3)nc2N)cc1OC`, the Potency was 10.3 µM (active).

Consider `O=C(Nc1cc(C(F)(F)F)ccc1Cl)c1cc(C2CC2)on1`, for which the Potency result was “inactive”.

Regarding `Cc1ccc(C(C(=O)NCC2CCCO2)N(C(=O)c2snc(C(N)=O)c2N)c2ccc(C(C)C)cc2)o1` (stereo not drawn), the Potency is 18.4 µM (active).

`O=C(Nc1ccc(S(=O)(=O)NCC2CCCO2)cc1)c1ccc(F)cc1` (stereo not drawn): the Potency is 16.4 µM (active).

As for `O=C(Nc1nnc(CCN2CCCCC2)s1)c1cccc(Cl)c1`, the Potency entry was “inactive”.

Consider `O=C(Cn1cc(C(=O)C2CC2)c2ccccc21)Nc1ccccc1Cl`, for which the Potency entry was “inactive”.

As for `CCCOC(=O)c1ccc(N2C(=O)c3ccccc3C2=O)cc1`, the Potency entry was “inactive”.

In the case of `CCc1oc(-c2ccc(OC)cc2)c(C(=O)OCCCCCO)c1C(C)OCCO` (stereo not drawn), the Potency was 16.4 µM (active).

Consider `COc1ccc(OCC(=O)NN2Cc3ccccc3C2=N)cc1`, for which the Potency entry was “inactive”.

Take `Cc1ccccc1-c1nnn(CC(=O)c2ccc(S(=O)(=O)N3CCCC3)cc2)n1`: the Potency entry was “inactive”.

For the molecule `COC(=O)/C(=C1\Oc2ccc(C(C)(C)C)cc2S1)C(F)(F)F`, the Potency result is “inactive”.

Consider `CC(C)c1ccc(OCC(O)Cn2cnc3ccccc32)cc1` (stereo not drawn), for which the Potency was 14.6 µM (active).

For `Cc1cccc(Cc2c(C)nc3nc(SCc4ccccc4Cl)nn3c2C)c1`, the Potency was 20.6 µM (active).

For `CC1CCN(S(=O)(=O)c2ccc3[nH]c(=O)ccc3c2)CC1`, the Potency result is “inactive”.

For `Cc1n[nH]c(C)c1S(=O)(=O)N1CCCC(C(=O)NCC2COc3ccccc3O2)C1` (stereo not drawn), the Potency entry is “inactive”.

For the molecule `CC1CCCCC1NC(=O)c1cc(=O)[nH]c2ccccc12` (stereo not drawn), the Potency result was “inactive”.

Take `CCOc1ccc(N2C(=O)CSC2=NC#N)cc1`: the Potency entry was “inactive”.

With `CSc1nnc(C2CCCN(CC(=O)Nc3ccccc3N3CCOCC3)C2)n1C(C)C` (stereo not drawn), the Potency entry is “inactive”.

As to `CCc1nc(NCCO)c(C#N)c2c1CCCC2`, the Potency result was “inactive”.

With `FCOC(C(F)(F)F)C(F)(F)F`, the Potency result is “inactive”.

Take `CCCc1cc(=O)[nH]c(SCC(=O)N2C(C)CCCC2C)n1` (stereo not drawn): the Potency entry was “inactive”.

On to `COc1ccc([N+](=O)[O-])cc1N(CC(O)CN(CC(C)C)CC(C)C)S(=O)(=O)c1ccc(C)cc1` (stereo not drawn), for which the Potency is 23.1 µM (active).

Consider `CSCc1nnc(NC(=O)c2ccc(S(=O)(=O)N3CCCCC3C)cc2)o1` (stereo not drawn), for which the Potency was 20.6 µM (active).

For the molecule `O=C(O)Cc1ccc(NCc2ccccc2Cl)cc1`, the Potency entry is “inactive”.

`COc1ccc(NC(=O)CN(C)C(=O)c2cc(C)oc2C)cc1`: the Potency result was “inactive”.

In the case of `O=C(CSc1nnc(CNC(=O)c2ccccc2)n1-c1ccc(F)cc1)Nc1ccccc1F`, the Potency result is “inactive”.

With `COC(=O)CNC(=O)c1ccc(OC2CCN(C(=O)C3CC3)CC2)cc1`, the Potency entry was “inactive”.

As to `COc1ccc(C(C#N)=C2C=CC(=NO)c3ccccc32)cc1`, the Potency is 0.82 µM (active).

As for `CCOc1ccc(S(=O)(=O)N2CCCCCC2)c2ccccc12`, the Potency entry is “inactive”.

Regarding `CCCc1cc(=O)n2[nH]c(NCc3ccc(CC)cc3)nc2n1`, the Potency entry is “inactive”.

Regarding `CCc1cc(-c2nnc(SCC(=O)NC3CC3)n2C)cs1`, the Potency entry is “inactive”.

In the case of `COc1ccc(Cl)cc1NC(=O)CCN1CCOCC1`, the Potency entry is “inactive”.

In the case of `COc1ccc(/C=C2\SC(=S)N(CCC(=O)N3CCOCC3)C2=O)cc1OC`, the Potency entry was “inactive”.

In the case of `Cc1cccc(C)c1NC(=O)CNC(=O)c1c(C)nn(-c2ccccc2)c1C`, the Potency entry is “inactive”.

For the molecule `O=C(CCCN1C(=O)C2C3C=CC(C3)C2C1=O)N1CCN(c2ccccc2)CC1` (stereo not drawn), the Potency result is “inactive”.

Turning to `Cc1ccc(C(CNC(=O)Nc2ccccc2)N2CCN(C)CC2)cc1` (stereo not drawn), the Potency entry was “inactive”.

Take `O=C(CSc1nnnn1-c1ccccc1)NCc1ccco1`: the Potency entry is “inactive”.

With `Cc1ccc(C)c(N2CCN(C(=O)CN3C(=O)COc4ccc(S(=O)(=O)N5CCCCCC5)cc43)CC2)c1`, the Potency is 16.4 µM (active).

As to `Cc1ccc(C(=O)C(=S)N2CCOCC2)cc1`, the Potency result was “inactive”.

Take `Cc1c(CCO)sc[n+]1CC(=O)c1ccc2ccccc2c1`: the Potency is 15.8 µM (active).

Regarding `Cc1cc(=O)oc2cc(OCC(=O)N3CCN(c4ccc(F)cc4)CC3)c(Cl)cc12`, the Potency result was “inactive”.

For the molecule `O=C(Nc1cccc(Cl)c1)c1csnn1`, the Potency entry was “inactive”.

`C=CCNc1nnc(C)c2ccccc12`: the Potency result is “inactive”.

Regarding `CC[C@H](C)[C@@H](C(=O)N1CCNCC1)n1cc([C@@H](N)Cc2ccc(O)cc2)nn1`, the Potency result was “inactive”.

For `Cc1cc(C(=O)CSc2nc(N)cc(=O)[nH]2)c(C)n1Cc1ccco1`, the Potency is 0.82 µM (active).

As for `CC1(C)CC(O)C(CCC(O)c2ccccc2)C(C)(C)N1` (stereo not drawn), the Potency result is “inactive”.

On to `COc1cc(C(=O)NN(CCC#N)C2=NS(=O)(=O)c3ccccc32)cc(OC)c1OC`, for which the Potency result is “inactive”.

With `O=[N+]([O-])c1ccccc1/C=C/CN1CCCC(CO)C1` (stereo not drawn), the Potency result was “inactive”.

For the molecule `Cc1ccc(NC(=O)C2CC(c3ccc(F)cc3)=NO2)cc1` (stereo not drawn), the Potency result was “inactive”.

The values above are taken from PubChem BioAssay AID686978 (National Center for Advancing Translational Sciences (NCATS), 2013).
